Assay results as given in PubChem BioAssay (NCI).
About 83,000 compounds went through this panel and 20% of them were active in at least one assay; those are over-represented in the sample as a whole.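 A percent growth of 40 corresponds to 60% growth inhibition; 0 means no net growth; -100 means all cells died. Active threshold: below 10.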 A number with no mark means an inactive call. Active and inactive are the calls of the source.

Key:
Assay in all cases: NCI-60 one-dose screen, 48 h (100 = growth as untreated, 0 = no growth, -100 = all killed)
Details in all cases: 10 µM
SN12C renal = tested on: SN12C renal
UO-31 renal = tested on: UO-31 renal
TK-10 renal = tested on: TK-10 renal
ACHN renal = tested on: ACHN renal
CAKI-1 renal = tested on: CAKI-1 renal
A498 renal = tested on: A498 renal
CCRF-CEM leukemia = tested on: CCRF-CEM leukemia
MOLT-4 leukemia = tested on: MOLT-4 leukemia
SR leukemia = tested on: SR leukemia
RPMI-8226 leukemia = tested on: RPMI-8226 leukemia
OVCAR-8 ovarian = tested on: OVCAR-8 ovarian
OVCAR-5 ovarian = tested on: OVCAR-5 ovarian
OVCAR-4 ovarian = tested on: OVCAR-4 ovarian
SK-OV-3 ovarian = tested on: SK-OV-3 ovarian
IGROV1 ovarian = tested on: IGROV1 ovarian
OVCAR-3 ovarian = tested on: OVCAR-3 ovarian
HS 578T breast = tested on: HS 578T breast
T-47D breast = tested on: T-47D breast
NCI/ADR-RES ovarian = tested on: NCI/ADR-RES ovarian

Structure (SMILES)	growth (SN12C renal)	growth (UO-31 renal)	growth (TK-10 renal)	growth (ACHN renal)	growth (CAKI-1 renal)	growth (A498 renal)	growth (CCRF-CEM leukemia)	growth (MOLT-4 leukemia)	growth (SR leukemia)	growth (RPMI-8226 leukemia)	growth (OVCAR-8 ovarian)	growth (OVCAR-5 ovarian) [%]	growth (OVCAR-4 ovarian)	growth (SK-OV-3 ovarian)	growth (IGROV1 ovarian)	growth (OVCAR-3 ovarian)	growth (HS 578T breast)	growth (T-47D breast)	growth (NCI/ADR-RES ovarian)
COc1cc(/C=C2\CCCC3=C2N=C2SC=NN2C3c2cc(OC)c(OC)c(OC)c2)cc(OC)c1OC (centres undefined)	7.13% (active)	36%	17.5%	15.3%	9.47% (active)	24.5%	2.74% (active)	-2.28% (active)	7.88% (active)	-22.5% (active)	9.84% (active)	91.9	47%	57.4%	29%	29.3%	42.8%	61.4%	
Cc1cc2c(C)c3cc(C)c(N)cc3nc2cc1N	12.5%	7.87% (active)	-4.14% (active)	9.76% (active)	14.8%	-5.82% (active)	6.08% (active)	-7.23% (active)	-24.3% (active)	0.782% (active)	-6.68% (active)	12.3	-2.48% (active)	13.3%	-1.9% (active)	14.9%	15.6%	-2.32% (active)	69.2%
O=C1/C(=C\c2ccccc2)CN(C(=O)c2ccccc2F)C/C1=C\c1ccccc1	6.12% (active)	12.4%	53.8%	-3.34% (active)	30.4%	45%	-7.33% (active)	-4.02% (active)	-35.1% (active)	-40.3% (active)	10.6%	64.9	28.8%	36.6%	-11.2% (active)	-20.1% (active)	-10.1% (active)	42.7%	23.8%
COc1ccc(-c2nn(-c3cccc(NC(=O)Nc4ccccc4)c3)cc2-c2ccncc2)cc1Cl	31.4%	-39.9% (active)	28.1%	34.8%	-7.47% (active)	32.2%	11.9%	-2.67% (active)	-6.06% (active)	-35.3% (active)	0.341% (active)	35.5	41.4%	80.5%	33.3%	39.4%	31.9%	30.9%	22.4%
CCCCCCCNc1nc(C=O)ncc1-c1ccc(C(F)(F)F)cc1	101%	63.1%	97%	104%	98.4%	86.2%	83.9%	86.5%	-2.53% (active)	84%	102%	103	110%	96.5%		97.6%	107%	81.6%	90.1%
ClC(Cl)(Cl)c1nc2nccnc2[nH]1	98%	80.4%	119%	103%	87.2%	107%	96.7%	104%	102%	98.8%	107%	104	97.3%	102%		118%	99.2%	101%	109%
COc1ccc([N+](=O)[O-])c(C(=O)O)c1	99.9%	88%	104%	105%	95.7%	85.6%	112%	74.4%	93.8%	110%	101%	102	102%	99.1%		102%	98.1%	93.3%	110%
COc1ccc(-c2nn(-c3cccc(NC(=O)Nc4cccc(C(F)(F)F)c4)c3)cc2-c2ccncc2)cc1Cl	19.7%	-4.03% (active)	11.8%	17.5%	1.63% (active)	0.293% (active)	2.2% (active)	2.54% (active)	4.34% (active)	-11% (active)	-4.63% (active)	56.1	18.1%		14.5%	3.89% (active)	32.5%	-6.95% (active)	0.659% (active)
c1ccc(CP(Cc2ccccc2)c2ccccc2)cc1	100%	73.8%	98.6%	102%	92.3%	103%	89.5%	92.5%	82.3%	92.7%	94.8%	102	113%	100%		112%	117%	116%	
Clc1ccc(/C=C2\CCCC3=C2N=C2SC=NN2C3c2ccc(Cl)cc2)cc1 (centres undefined)	104%	86.5%	112%	103%	106%	81.7%	86.6%	99%	76.3%	-12.1% (active)	91.4%	107	92.1%	109%	104%	112%	96.6%	88.2%	
Cn1c(C(N)=O)cc2c1-c1nc(Nc3ccccc3)ncc1CCC2	28%	12.5%	23.7%	25.6%	23.5%	-43.8% (active)	43.5%	42.3%	17.3%	53.2%	51%	36.4	33.1%		25.5%	63.5%	17.3%	65.1%	66.3%
NC(=O)CC1(c2ccccc2)CCCCC1	101%	93.1%	109%	104%	96.8%	102%	98.9%	94.2%	90.9%	99.1%	107%	111	103%	103%		103%	115%	97.5%	107%
Cc1ccc(S(=O)(=O)Oc2ccc3c4c(c(=O)oc3c2)CCCCC4)cc1	66.2%	64.6%	74.3%	78.7%	59.6%	61.8%	43%	42.2%	2.57% (active)	24%	63.1%	93.5	51.3%	93.1%	82.1%	75.1%	79.7%	33.4%	
O=C1/C(=C\c2ccc(Br)cc2)CN(C(=O)c2ccccc2F)C/C1=C\c1ccc(Br)cc1	14.4%	-53.6% (active)	55.2%	32.3%	7.2% (active)	74.9%	-10.4% (active)	4.49% (active)	-27.4% (active)	-37.7% (active)	1.47% (active)	69.4	18.2%	27.2%		-52.6% (active)	24.1%	53.3%	12.7%
COc1ccc(-c2cc(/C=C/C(=O)c3cc(OC)c(OC)c(OC)c3)[nH]n2)cc1OC	8.28% (active)	-92.1% (active)	-33.2% (active)	-61.9% (active)	4.66% (active)	-2.03% (active)	4.09% (active)	3.41% (active)	3.11% (active)	-39.1% (active)	-17.1% (active)	17.5	-51.6% (active)	39.3%		-17.5% (active)	71%	-14% (active)	12.3%
COc1cccc(Cn2c(-c3nonc3N)nc3ccccc32)c1	43.8%	33.2%	31.7%	46.6%	20.5%	-19.3% (active)	9.82% (active)	25.6%	-5.32% (active)	4.9% (active)	21.4%	37.5	32.2%	6.27% (active)		-54% (active)	3.15% (active)	55.1%	14.4%
COc1cc(/C=C/C(=O)c2ccc(Cl)cc2)ccc1OS(=O)(=O)c1ccc(C)cc1	86.6%	74.2%	116%	94.3%	82.5%	86.3%	12.9%	-2.36% (active)	-13.8% (active)	-16.7% (active)	83.8%	111	92.5%	96.8%	97.9%	80.7%	129%	76.8%	81.4%
